Consider 23 compounds from PubChem BioAssay AID651551 (Sanford-Burnham Center for Chemical Genomics, 2012).

For the assay, the target named is PEG-3 (UniProt Q6IN02). In words: GAPDH versus PEG-3 reporter suppression – cell-based, luminescence, counter-screen for PEG-3 promoter inhibitor project, SAR follow-up (AID 651551). Particulars: HeLa PEG-Prom / GAPDH luciferase reporter, 6 or 24 h, run 2, 6 h; at 99 µM (top of the series). Background: Counterscreens check selectivity or assay interference.
Turning to `COc1ccc(-n2nc(C(=O)NCC(=O)Nc3cccc(OC)c3)c3ccccc3c2=O)cc1`, the inhibition % (higher = more inhibition) was 2.47%.

In the case of `COc1ccc(-n2nc(C(=O)NCC(=O)Nc3cc(OC)c(OC)c(OC)c3)c3ccccc3c2=O)cc1OC`, the inhibition % (higher = more inhibition) amounted to 9.37%. In the case of `CCCn1nc(C(=O)Nc2nc(-c3ccccn3)cs2)c2ccccc2c1=O` it was 44.6%; in that of `O=C(Nc1nccs1)c1nn(-c2ccccc2)c(=O)c2ccccc12`, 28.7%. As for `Cc1cc(NC(=O)c2ccccc2C(F)(F)F)n(-c2nc3ccccc3[nH]2)n1`, the figure is 88.2%. In the case of `O=C(Nc1nc2ccccc2s1)c1nn(-c2ccccc2)c(=O)c2ccccc12` it was -4.43%; in that of `Cc1nc(NC(=O)c2ccccc2)sc1-c1csc(Nc2ccccc2)n1`, 5.23%. In the case of `Cc1cc(NC(=O)c2ccccc2)n(-c2nc3ccccc3n2C)n1`, the inhibition % (higher = more inhibition) was found to be 38.3%.

Consider `COc1ccc(-n2nc(C(=O)NCC(=O)Nc3ccc(OC)c(OC)c3)c3ccccc3c2=O)cc1`, for which the inhibition % (higher = more inhibition) was determined as 13.5%.

Regarding `CCn1cc(C(=O)NCc2ccco2)c(=O)c2cc(S(=O)(=O)N3CCCC3)ccc21`, the inhibition % (higher = more inhibition) was -0.291%.

As for `COc1ccccc1Nc1nc(-c2sc(NC(=O)c3ccco3)nc2C)cs1`, the inhibition % (higher = more inhibition) was -0.291%. In the case of `Cc1cc(NC(=O)c2ccccc2C)n(-c2nc3ccccc3[nH]2)n1` it was 41.1%; in that of `O=C(Nc1nc(-c2ccccc2)cs1)c1nn(-c2ccccc2)c(=O)c2ccccc12`, 3.85%.

For `COCCCNC(=O)c1ccc(Cn2c(=O)c3ccccc3n(Cc3ccccc3C#N)c2=O)cc1`, the inhibition % (higher = more inhibition) came out at 23.2%.

Regarding `Cc1ccc(Cl)cc1Nc1nc(-c2sc(NC(=O)c3ccco3)nc2C)cs1`, the inhibition % (higher = more inhibition) is 37%. As for `Cc1nc(NC(=O)c2ccccc2)sc1-c1csc(Nc2cccc(Cl)c2C)n1`, the figure is 32.8%; as for `Cc1cc(NC(=O)c2ccccc2)n(-c2nc3ccccc3[nH]2)n1`, 17.6%.

Take `CCCn1nc(C(=O)Nc2nc(-c3ccncc3)cs2)c2ccccc2c1=O`: the inhibition % (higher = more inhibition) is 7.03%. As for `Cc1cc(NC(=O)c2cccc(C)c2C)n(-c2nc3ccccc3[nH]2)n1`, the figure is 16.4%. On to `CCn1nc(C(=O)Nc2nc(-c3ccccn3)cs2)c2ccccc2c1=O`, for which the inhibition % (higher = more inhibition) amounted to 39.9%. In the case of `Cc1nc(NC(=O)c2ccccc2)sc1-c1csc(Nc2ccccc2Cl)n1` it was 7.99%; in that of `COc1ccc(Cl)cc1Nc1nc(-c2sc(NC(=O)c3ccccc3)nc2C)cs1`, 42.5%; in that of `CCCn1nc(C(=O)Nc2nc3ccccc3s2)c2ccccc2c1=O`, 21.8%.
